From the supplement of paper PMC11732987, “Enantioselective OTUD7B fragment discovery through chemoproteomics screening and high-throughput optimisation” (Communications Chemistry, 2025)
Values without a mark were called inactive.

Key:
Test in all cases: log2 ratio of Biotin-Ahx-Ub-VS probe labelling (fragment/DMSO); higher = less target engagement (more negative = stronger competition), active = hit call of the paper (q ≤ 0.05, log2 ratio ≤ -1)
Settings in all cases: compound concentration: 200 uM; treatment time: 3 h
[1] = target: T1, OTUD6B (UniProt Q8N6M0)
T1 sequence (whole entry): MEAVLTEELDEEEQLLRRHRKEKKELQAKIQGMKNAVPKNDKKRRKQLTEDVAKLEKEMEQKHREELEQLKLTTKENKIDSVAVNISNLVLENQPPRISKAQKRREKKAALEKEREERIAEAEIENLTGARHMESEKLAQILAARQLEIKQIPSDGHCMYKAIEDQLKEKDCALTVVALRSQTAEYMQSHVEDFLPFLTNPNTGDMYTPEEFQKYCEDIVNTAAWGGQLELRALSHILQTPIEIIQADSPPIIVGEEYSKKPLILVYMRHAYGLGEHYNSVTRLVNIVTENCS
Outline: (§1)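 HEK293T lysate (495 µg per sample, in Tris/CHAPS/IGEPAL buffer with protease inhibitors) was treated in triplicate with fragment at 200 µM or with DMSO for 3 h. It was then treated with Biotin-Ahx-Ub-VS (0.5 µM final) for 1 h. Labelled DUBs were NeutrAvidin-enriched, digested with LysC and trypsin, and run by diaPASEF LC-MS/MS. Spectronaut label-free quantities were global-median-normalised. Values are average log2 ratios fragment/DMSO by unpaired t-test, using proteins with ≥2 unique peptides.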

[2] = target: T2, OTUD7B (UniProt Q6GQQ9)
T2 sequence (whole entry): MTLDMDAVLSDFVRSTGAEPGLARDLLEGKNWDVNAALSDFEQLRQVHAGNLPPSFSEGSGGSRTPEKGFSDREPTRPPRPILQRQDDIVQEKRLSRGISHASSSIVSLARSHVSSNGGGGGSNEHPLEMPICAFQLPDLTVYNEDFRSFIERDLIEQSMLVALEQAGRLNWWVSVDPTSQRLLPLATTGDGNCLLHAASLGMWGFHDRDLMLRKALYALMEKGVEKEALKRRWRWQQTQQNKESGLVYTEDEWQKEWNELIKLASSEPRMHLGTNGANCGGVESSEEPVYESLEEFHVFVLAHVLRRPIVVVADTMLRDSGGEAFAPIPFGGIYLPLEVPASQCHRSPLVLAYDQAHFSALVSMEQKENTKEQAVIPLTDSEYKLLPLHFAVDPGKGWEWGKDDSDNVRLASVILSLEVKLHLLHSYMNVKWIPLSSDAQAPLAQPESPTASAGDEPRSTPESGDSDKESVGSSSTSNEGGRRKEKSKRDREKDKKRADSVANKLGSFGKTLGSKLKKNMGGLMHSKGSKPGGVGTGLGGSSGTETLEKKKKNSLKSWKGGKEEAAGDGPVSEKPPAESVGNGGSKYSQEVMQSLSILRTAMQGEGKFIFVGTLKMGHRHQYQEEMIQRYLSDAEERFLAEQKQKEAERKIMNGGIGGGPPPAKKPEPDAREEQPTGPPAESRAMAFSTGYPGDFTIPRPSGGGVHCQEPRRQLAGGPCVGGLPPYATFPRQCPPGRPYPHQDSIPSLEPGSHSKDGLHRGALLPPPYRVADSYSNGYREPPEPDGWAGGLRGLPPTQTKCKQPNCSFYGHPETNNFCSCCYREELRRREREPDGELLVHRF
Outline: as §1

[3] = target: PRPF8 (UniProt Q6P2Q9)
Outline: as §1

[4] = target: T3, PSMD7 (UniProt P51665)
T3 sequence (whole entry): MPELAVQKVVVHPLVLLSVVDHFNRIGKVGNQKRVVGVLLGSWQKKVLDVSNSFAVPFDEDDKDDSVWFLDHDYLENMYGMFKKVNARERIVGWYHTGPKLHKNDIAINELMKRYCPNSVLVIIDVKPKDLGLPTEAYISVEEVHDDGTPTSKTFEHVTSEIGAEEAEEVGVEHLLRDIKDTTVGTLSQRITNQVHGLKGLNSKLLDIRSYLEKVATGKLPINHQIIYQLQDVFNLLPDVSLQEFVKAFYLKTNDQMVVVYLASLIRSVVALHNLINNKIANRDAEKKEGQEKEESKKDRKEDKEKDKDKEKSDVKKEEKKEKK
Outline: as §1

[5] = target: UCHL1 (UniProt P09936)
Sequence of UCHL1 (P09936 whole entry, looked up): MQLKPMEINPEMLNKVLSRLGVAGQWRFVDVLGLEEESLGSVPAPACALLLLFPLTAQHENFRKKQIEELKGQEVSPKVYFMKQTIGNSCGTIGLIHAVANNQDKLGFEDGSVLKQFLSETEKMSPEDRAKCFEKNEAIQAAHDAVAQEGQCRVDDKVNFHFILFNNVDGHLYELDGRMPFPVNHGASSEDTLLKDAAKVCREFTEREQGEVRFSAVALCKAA
Outline: as §1

[6] = target: T4, UCHL3 (UniProt P15374)
T4 sequence (whole entry): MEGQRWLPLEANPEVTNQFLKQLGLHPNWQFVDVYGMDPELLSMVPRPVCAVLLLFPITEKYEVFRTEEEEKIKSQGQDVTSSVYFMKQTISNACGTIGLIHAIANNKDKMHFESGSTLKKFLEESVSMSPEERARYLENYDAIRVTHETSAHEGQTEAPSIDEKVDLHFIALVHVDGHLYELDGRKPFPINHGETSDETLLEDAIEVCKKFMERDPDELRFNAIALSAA
Outline: as §1

[7] = target: T5, UCHL5 (UniProt Q9Y5K5)
T5 sequence (whole entry): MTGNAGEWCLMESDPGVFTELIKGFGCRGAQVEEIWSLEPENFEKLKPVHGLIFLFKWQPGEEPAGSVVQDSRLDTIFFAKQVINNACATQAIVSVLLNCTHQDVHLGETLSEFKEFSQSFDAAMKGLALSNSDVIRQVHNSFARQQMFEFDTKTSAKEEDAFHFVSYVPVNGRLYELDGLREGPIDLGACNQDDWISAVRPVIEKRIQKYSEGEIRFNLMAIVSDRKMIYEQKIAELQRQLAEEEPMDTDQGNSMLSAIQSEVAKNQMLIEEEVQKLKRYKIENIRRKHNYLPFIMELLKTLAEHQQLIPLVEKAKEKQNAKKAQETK
Outline: as §1

[8] = target: USP10 (UniProt Q14694)
Sequence of USP10 (Q14694 whole entry): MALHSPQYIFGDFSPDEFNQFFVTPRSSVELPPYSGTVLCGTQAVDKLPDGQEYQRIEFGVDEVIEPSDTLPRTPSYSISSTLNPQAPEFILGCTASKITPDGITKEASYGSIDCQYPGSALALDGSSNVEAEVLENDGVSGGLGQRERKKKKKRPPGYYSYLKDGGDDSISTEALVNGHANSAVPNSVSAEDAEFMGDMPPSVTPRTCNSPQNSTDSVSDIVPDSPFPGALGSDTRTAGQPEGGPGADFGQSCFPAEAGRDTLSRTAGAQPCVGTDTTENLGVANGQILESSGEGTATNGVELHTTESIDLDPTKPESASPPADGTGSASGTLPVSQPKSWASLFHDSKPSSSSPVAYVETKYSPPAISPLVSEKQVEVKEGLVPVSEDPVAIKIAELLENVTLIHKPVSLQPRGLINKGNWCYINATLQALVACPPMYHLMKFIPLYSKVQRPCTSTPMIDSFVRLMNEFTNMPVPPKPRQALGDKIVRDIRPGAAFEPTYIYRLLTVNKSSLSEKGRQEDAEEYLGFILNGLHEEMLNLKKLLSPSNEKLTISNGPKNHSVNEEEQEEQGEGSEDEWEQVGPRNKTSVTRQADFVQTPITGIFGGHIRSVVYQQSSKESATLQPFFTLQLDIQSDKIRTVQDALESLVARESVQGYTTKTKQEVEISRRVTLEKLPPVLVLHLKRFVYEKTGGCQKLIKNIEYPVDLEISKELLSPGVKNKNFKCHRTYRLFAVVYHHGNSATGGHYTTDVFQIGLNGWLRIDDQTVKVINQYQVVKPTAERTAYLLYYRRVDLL
Outline: as §1

[9] = target: T6, USP15 (UniProt Q9Y4E8)
T6 sequence (whole entry): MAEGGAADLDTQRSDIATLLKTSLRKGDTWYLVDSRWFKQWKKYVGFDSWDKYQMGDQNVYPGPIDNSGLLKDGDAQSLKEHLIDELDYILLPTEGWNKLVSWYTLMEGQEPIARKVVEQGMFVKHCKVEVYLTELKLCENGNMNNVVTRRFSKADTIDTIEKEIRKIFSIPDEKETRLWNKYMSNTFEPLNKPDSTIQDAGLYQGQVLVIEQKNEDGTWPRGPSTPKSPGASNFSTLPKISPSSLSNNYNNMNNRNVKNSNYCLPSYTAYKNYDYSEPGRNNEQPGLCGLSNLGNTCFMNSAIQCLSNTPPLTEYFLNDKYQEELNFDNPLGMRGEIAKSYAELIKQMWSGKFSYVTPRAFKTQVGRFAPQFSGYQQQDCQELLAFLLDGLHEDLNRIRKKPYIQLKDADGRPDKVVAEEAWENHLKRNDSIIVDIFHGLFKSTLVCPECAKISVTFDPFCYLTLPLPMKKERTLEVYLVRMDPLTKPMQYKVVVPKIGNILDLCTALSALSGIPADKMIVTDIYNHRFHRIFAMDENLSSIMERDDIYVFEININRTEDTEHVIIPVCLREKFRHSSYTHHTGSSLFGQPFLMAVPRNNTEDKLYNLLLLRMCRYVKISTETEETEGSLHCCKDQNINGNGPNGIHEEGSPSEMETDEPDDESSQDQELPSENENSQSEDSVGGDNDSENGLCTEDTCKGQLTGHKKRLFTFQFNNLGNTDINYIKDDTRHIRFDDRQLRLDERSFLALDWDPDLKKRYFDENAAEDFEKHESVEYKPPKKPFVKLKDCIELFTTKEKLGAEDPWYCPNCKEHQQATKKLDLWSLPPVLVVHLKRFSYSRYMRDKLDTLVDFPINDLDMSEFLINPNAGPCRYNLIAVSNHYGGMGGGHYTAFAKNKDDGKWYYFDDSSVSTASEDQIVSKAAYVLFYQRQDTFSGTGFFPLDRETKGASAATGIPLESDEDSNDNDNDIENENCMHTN
Outline: as §1

[10] = target: USP16 (UniProt Q9Y5T5)
Sequence of USP16 (Q9Y5T5 whole entry, looked up): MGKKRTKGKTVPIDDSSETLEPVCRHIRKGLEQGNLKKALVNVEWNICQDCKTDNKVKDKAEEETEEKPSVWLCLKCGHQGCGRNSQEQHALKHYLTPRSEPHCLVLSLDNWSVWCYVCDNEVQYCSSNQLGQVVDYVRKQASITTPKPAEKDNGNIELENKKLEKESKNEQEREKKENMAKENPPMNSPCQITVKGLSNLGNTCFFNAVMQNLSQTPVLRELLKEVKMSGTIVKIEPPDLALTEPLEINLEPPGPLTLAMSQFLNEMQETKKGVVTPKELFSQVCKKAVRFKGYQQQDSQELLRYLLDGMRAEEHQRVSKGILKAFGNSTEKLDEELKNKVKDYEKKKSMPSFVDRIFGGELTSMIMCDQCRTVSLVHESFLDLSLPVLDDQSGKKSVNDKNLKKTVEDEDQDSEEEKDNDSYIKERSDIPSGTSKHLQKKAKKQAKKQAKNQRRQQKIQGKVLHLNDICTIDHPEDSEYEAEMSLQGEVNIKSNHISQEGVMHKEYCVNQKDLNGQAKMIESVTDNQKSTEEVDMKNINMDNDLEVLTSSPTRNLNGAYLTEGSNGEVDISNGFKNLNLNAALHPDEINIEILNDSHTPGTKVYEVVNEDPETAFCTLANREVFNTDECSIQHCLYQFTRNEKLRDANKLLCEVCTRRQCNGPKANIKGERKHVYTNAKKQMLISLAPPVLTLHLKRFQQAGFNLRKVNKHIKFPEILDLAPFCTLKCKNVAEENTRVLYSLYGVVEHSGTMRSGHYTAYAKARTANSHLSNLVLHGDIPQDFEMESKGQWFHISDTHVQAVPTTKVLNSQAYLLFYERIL
Outline: as §1

`O=C(CCl)NCc1noc(C2CC2)n1` was tested, and the “log2 ratio of Biotin-Ahx-Ub-VS probe labelling” value (shortened to “log2 ratio”) [1] was -0.344, the “log2 ratio” value [2] was -0.572 and the “log2 ratio” value [3] was -0.106. For the same compound, the “log2 ratio” value [4] was -0.219, the “log2 ratio” value [5] was -1.67 (active) and the “log2 ratio” value [6] was 0.307. For the same compound, the “log2 ratio” value [7] was -0.363, the “log2 ratio” value [8] was -0.164 and the “log2 ratio” value [9] was -0.193. The “log2 ratio” value [10] was -0.127.
